# Screening data (PubChem BioAssay)
# G9a block = G9a (human) methyltransferase inhibition; Q96KQ7; G9a H3K9 monomethylation, AlphaScreen, 2 h; Potency, µM (top dose mostly 102 µM), without a hit: at the top dose activity, negative = inhibition, hits mostly inhibitors; actives 8.8% (n = 350,000); AID 504332; note: % is set by controls: 0 for no effect and ±100 for the full control effect; nearly all actives have a fitted effect of over 75% in size
#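 AlphaScreen detection with an anti-monomethyl H3K9 antibody quantified product after a 2 h room-temperature reaction containing 500 nM biotinylated H3K9 peptide, 20 µM SAM and 20 nM enzyme, which had been preincubated 15 min with compound.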
# TDP1 inh = blocks human tyrosyl-DNA phosphodiesterase 1. Q9NUW8. recombinant TDP1, AlphaScreen DNA substrate cleavage. Potency, µM (titrated, usually from 130 µM), inactives show at the top dose activity change, negative = inhibition, usual class: inhibitors. actives 0.28% (n = 350,000). AID 485290; note: % is set by controls: 0 for no effect and ±100 for the full control effect; nearly all actives have a fitted effect of over 40% in size
#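 AlphaScreen read-out: signal falls as enzyme removes the 3' tyrosine-FITC from a 5'-biotinylated DNA oligo (15 nM, 5 min, RT). Enzyme was E. coli-made recombinant Tdp1 at 1 nM, exposed to compound for 15 min beforehand; beads 10 ug/ml, 10 min.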
# BAZ2B block = inhibitors of human BAZ2B bromodomain; Q9UIF8; AlphaScreen BAZ2B-H3K14Ac peptide displacement; Potency, µM (doses to about 114 µM), inactives show at the highest dose activity change, negative = inhibition, hits mostly inhibitors; actives 4.4% (n = 360,000); note: % is set by controls: 0 for no effect and ±100 for the full control effect; nearly all actives have a fitted effect of over 60% in size
#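 BAZ2B (50 nM) with biotin-H3(5-23)K14Ac peptide (50 nM) in PBS pH 7.4, 0.01% Tween-20, preformed 30 min, then compound 30 min at room temperature; top concentration 110uM. AlphaScreen streptavidin donor/nickel chelate acceptor beads (10 ug/mL final), 20 min dark, signal read.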
# HP1b chromo inh = inhibitors of HP1-beta chromodomain binding to methylated histone tails; P83916; AlphaScreen HP1-beta / biotin-H3K9me3 peptide binding; Potency, µM (series often up to 114 µM), for inactives: top-dose activity change, negative = inhibition, usual class: inhibitors; actives 0.56% (n = 390,000); AID 540317; note: nearly all actives have a fitted effect of over 70% in size
#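 AlphaScreen: HP1-beta (50 nM) preformed 30 min with biotin-H3(1-18)K9me3 peptide (50 nM) in PBS pH 7.4, 0.01% Tween-20. Compound added for 30 min at RT, then streptavidin donor/nickel chelate acceptor beads (10 ug/mL) for 30 min.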
# Sfp inh = Sfp phosphopantetheinyl transferase inhibition. Q9F4F7. Biochemical Sfp PPTase activity, qHTS. Potency, µM, without a hit: largest response in the series, negative = inhibition, actives largely listed as inhibitors. actives 3.5% (n = 310,000). AID 1490;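 note: the enzyme is Sfp with the accession as filed and its product quenches rhodamine fluorescence; 0% = enzyme reaction without inhibitor and -100% = no enzyme wells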
#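 Buffer: 50 mM Hepes-Na pH 7.6, 10 mM MgCl2, 0.01% Nonidet P-40, 0.01% BSA. Enzyme 15 nM, pre-exposed to compound 15 min; substrates then added and fluorescence change tracked over 30 min.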
# JMJD2A Tudor inh = blocks the human JMJD2A Tudor domain; AlphaScreen JMJD2A-Tudor / H3K4me3 peptide binding; Potency, µM (titrated, usually from 114 µM), for the others: at the top dose activity change, negative = inhibition, actives largely listed as inhibitors; actives 4.4% (n = 390,000); AID 504339; note: % is set by controls: 0 for no effect and ±100 for the full control effect; nearly all actives have a fitted effect of over 50% in size
# Target sequence (O75164 whole entry, looked up, the tested form may be a part): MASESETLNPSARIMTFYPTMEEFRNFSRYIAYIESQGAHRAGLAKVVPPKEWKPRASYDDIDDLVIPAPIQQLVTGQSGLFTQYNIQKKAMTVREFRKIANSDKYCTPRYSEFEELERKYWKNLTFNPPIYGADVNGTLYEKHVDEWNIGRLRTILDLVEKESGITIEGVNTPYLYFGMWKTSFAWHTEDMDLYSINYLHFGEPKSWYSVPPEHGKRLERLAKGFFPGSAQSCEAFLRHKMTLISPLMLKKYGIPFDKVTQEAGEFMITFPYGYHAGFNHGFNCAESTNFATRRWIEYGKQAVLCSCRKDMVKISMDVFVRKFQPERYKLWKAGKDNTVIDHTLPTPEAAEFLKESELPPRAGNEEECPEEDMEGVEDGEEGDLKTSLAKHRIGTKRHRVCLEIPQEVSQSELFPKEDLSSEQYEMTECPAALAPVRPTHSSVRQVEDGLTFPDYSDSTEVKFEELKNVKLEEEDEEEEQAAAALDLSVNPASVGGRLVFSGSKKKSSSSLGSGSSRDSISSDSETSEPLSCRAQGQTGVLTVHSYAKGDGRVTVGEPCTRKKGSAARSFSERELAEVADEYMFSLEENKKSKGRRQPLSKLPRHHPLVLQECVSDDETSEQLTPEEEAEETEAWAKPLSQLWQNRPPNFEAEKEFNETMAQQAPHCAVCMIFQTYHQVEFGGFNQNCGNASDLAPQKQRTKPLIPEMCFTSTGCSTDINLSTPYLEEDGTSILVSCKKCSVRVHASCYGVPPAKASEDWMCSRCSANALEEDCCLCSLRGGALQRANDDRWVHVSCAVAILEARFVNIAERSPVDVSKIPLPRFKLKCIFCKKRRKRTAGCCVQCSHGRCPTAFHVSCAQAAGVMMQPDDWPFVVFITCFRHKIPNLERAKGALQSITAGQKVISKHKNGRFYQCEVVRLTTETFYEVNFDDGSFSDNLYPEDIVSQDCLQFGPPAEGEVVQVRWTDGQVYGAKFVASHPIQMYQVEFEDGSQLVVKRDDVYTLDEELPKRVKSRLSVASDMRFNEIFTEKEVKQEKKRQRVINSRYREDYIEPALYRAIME
# Starred values were filed as active, the others as inactive; ? = inconclusive; . = no result given; ! = not confirmed by another sample; [ ] = dose if it differs, or a comment. In the library only some 12% were active in any assay of this set; here they are far more common. Calls come from the whole dose curve; as a rule, active = well fitted curve in the direction sought with a large enough effect; inconclusive = small, poorly fitted or top-dose-only effect, or another doubt; inactive = no such curve, though single readings can be large; an effect the other way counts as inactive or inconclusive. Potency is the fitted concentration of half-maximal effect.
SMILES,G9a block,TDP1 inh,BAZ2B block,HP1b chromo inh,Sfp inh,JMJD2A Tudor inh
CC(=O)N[C@H](Cc1c[nH]c2ccccc12)C(N)=O,-0.8%[2.33 µM],-12.4%[56.1 µM],.,.,14.5%,.
CN(C)c1ccc(NC(=S)c2ccccn2)cc1,8.91µM*,8.1%,2.82µM*,12.6µM*,44.7µM*,11.2µM*
O=C(NC1CCCCC1)C1CCN(c2nccs2)CC1,-23.0%[59 µM],2.0%,6.2%,-20.1%,8.6%,79.4µM*
Nc1ncc(Br)cc1N=Cc1ccccc1,?,5.1%,-5.1%,16.8%,79.4µM*,-20.3%
COc1ccccc1N1C(=NC(=O)CCC2CCCC2)SC2CS(=O)(=O)CC21 (configuration not stated),7.3%,0.8%,-11.8%,22.2%,9.2%,-24.8%
CCn1cnc2c(Nc3ccc(CCC(=O)N=C(N)N)cc3)nc(C#N)nc21,.,0.3%,.,.,.,-8.9%
CN(C)c1ccc(/C=C/C(=O)c2ccccc2)cc1[N+](=O)[O-],?,-2.7%,14.1µM*,?,-14.7%,44.7µM*
CC1CCN(c2ccc(/C=N\Nc3nncn3N)cc2[N+](=O)[O-])CC1,?,11.7%,?,-35.2%,79.4µM*,?
O=C(CNCc1ccccc1Cl)Nc1ccc2c(c1)OCCO2,.,-11.8%,56.2µM*,?,-19.4%,28.2µM*
COc1cccc(C2CC(c3cccc(NS(C)(=O)=O)c3)=NN2C(=O)c2ccccc2)c1OC (configuration not stated),-42.1%[59 µM],2.7%,-24.9%,15.5%,9.0%,-20.1%
Cc1ccc(CCNC(=O)c2cc3c(=O)n(C)c4ccccc4c3n2C)cc1,-0.3%[59 µM],3.5%,-15.4%,7.1%,.,-17.5%
CN1C(N)=NC(=O)/C1=C\c1ccc(Br)cc1,?,.,3.1%,19.6%,7.9%,-13.1%
CCOC(=O)c1c(CSC(=N)N)n(-c2ccccc2)c2cc(Br)c(OC(C)=O)cc12,50.1µM*,4.8%,?,-14.7%,?,?
COc1ccc(Nc2nc(N)nc(CSc3nc4cc(OC)ccc4s3)n2)cc1,?,6.3%,?,-18.9%,.,?
CNC(=S)NNC(=O)c1cccn(Cc2ccc(Cl)cc2Cl)c1=O,?,9.8%,4.3%,.,-3.0%,.
CC(=O)Oc1ccc(/C=C2/C(=O)N(c3ccccc3)N=C2C)cc1,?,.,?,-26.0%[57 µM],-10.2%,?
Cc1ccc(/C=C2\SC(=S)N(CCC(=O)NNC(=O)c3ccncc3)C2=O)cc1,.,.,1.7%,-14.3%,-12.2%,-15.2%
COc1cccc(CNC(=O)CSC2=Nc3ccccc3C3=NC(C)C(=O)N23)c1OC (configuration not stated),41.6%[59 µM],8.8%,1.7%,67.3%,.,-8.3%
CCCOc1cccc(C2/C(=C(/O)c3ccc4c(c3)CC(C)O4)C(=O)C(=O)N2CCN2CCOCC2)c1 (configuration not stated),50.1µM*,7.1%,-21.2%[57.1 µM],23.8%,3.2%,-15.2%
Cc1sc2c(c1C)CN(C(C)(C)C)CN2C(=O)c1ccccc1,50.1µM*,3.3%,?,21.7%,-6.8%,-1.5%
Cc1cccc(NC(=S)N2CCn3cccc3C2c2cccnc2)c1 (configuration not stated),50.1µM*,8.2%,?,-10.3%,1.2%,-29.6%
CN(C)c1nc(C(=O)O)nc(N2CCOCC2)n1,?,.,-28.2%,-0.1%,7.0%,31.6µM*
CC(C)Oc1ccc(C(=O)NC2=NCCS2)cc1,3.55µM*,5.3%,-27.7%,?,35.5µM*,-26.1%
COc1ccc(/C=C/C(=O)Nc2cccc(S(=O)(=O)NC3=NCCCCC3)c2)cc1OC,21.7%[12.7 µM],3.8%,8.7%,25.8%,.,-11.7%
CCSc1oc(-c2ccco2)nc1S(=O)(=O)c1ccc(C)cc1,25.1µM*,1.2%,-30.7%,28.9%,-11.0%,-12.6%
SMILES,G9a block,TDP1 inh,BAZ2B block,HP1b chromo inh,Sfp inh,JMJD2A Tudor inh
CCOC(=O)c1c2c(n(-c3ccc(OC)cc3)c1C)C(=O)C(=O)c1ccccc1-2,.,.,.,?,.,17.8µM*
CC(=NCCCn1ccnc1)c1c(C)[nH]n(-c2ccc([N+](=O)[O-])cc2)c1=O,-32.8%,6.0%,-26.6%,22.6%,9.5%,-11.3%[11.4 µM]
COc1ccc2c(c1)sc(N)[n+]2Cc1cc(C)cc2cccnc12,50.1µM*,3.2%,-9.9%,1.8%,-3.2%,-19.9%
O=C(CCCn1c(=S)[nH]c2ccsc2c1=O)Nc1ccc2c(c1)OCCO2,3.55µM*,6.0%,-10.8%,8.8%,?,-29.5%
NC1(C(=O)O)CC1,7.08µM*!,-11.3%[56.1 µM],.,27.8%,56.2µM*,3.16µM*
COC(=O)c1cc(NS(=O)(=O)c2ccc(N3CCOCC3)c([N+](=O)[O-])c2)cc(C(=O)OC)c1,?,2.7%,?,-4.1%,-2.2%,?
COc1cc(NC(=O)C2=C(C)Nc3nnnn3C2c2ccc(SC)cc2)c(OC)cc1Cl (configuration not stated),-32.6%[59 µM],4.5%,-25.8%,0.3%,.,?
O=C(CCS(=O)(=O)c1ccc(Br)cc1)Nc1ccc2c(c1)OCO2,?,?,50.1µM*,?,-0.3%,50.1µM*
COc1ccc(-c2cnnc(CCCn3ccnc3-c3ccccc3)n2)cc1,.,6.9%[21 µM],.,.,9.1%,.
CN(C(=O)c1ccno1)c1nnc(-c2ccccn2)s1,?,6.2%,50.1µM*,49.4%,16.6%,?
c1ccc2nc(-c3ccncc3)ccc2c1,16.6%[59 µM],-5.9%,8.3%,25.8%,0.7%,4.5%
COc1cccc(C(=O)NC(=S)Nc2ccccc2N2CCCCC2)c1,-4.2%,7.1%,?,-11.6%,12.0%,?
Cc1ccc(S(=O)(=O)c2cn(CC(=O)Nc3ccc4c(c3)OCO4)c3ccc(C)cc3c2=O)cc1,?,1.3%,-37.4%,9.6%,.,-27.8%
O=C(CC1Nc2ccccc2NC1=O)NCCCN1CCCCCC1 (configuration not stated),-15.3%[59 µM],5.9%,-28.6%,13.5%,2.5%,31.6µM*
CCOc1ccccc1NC(=O)N1CCC(NC(=O)c2cccc(C)c2)CC1,31.6µM*,-11.5%,12.9%,3.7%,-25.1%,-32.1%
S=c1[nH]nc(-c2ccncc2)n1/N=C/C(Cl)=C\c1ccccc1,.,.,50.1µM*,-7.3%,?,17.8µM*
